Results on eight compounds are retold here after PubChem BioAssay (NCATS).

Several values for one entry are separate records, joined by “and”; a condition that tells them apart may be missing. Equal entries are not always repeated. Records with an inconclusive call do not appear. Activity calls are given as the source filed them. Unless noted, the call rests on the fitted dose curve; in most records, active means well fitted curve in the direction sought with a large enough effect; inconclusive means small, poorly fitted or top-dose-only effect, or another doubt; inactive means no such curve, though single readings can be large; an effect the other way counts as inactive or inconclusive.

Assay [1] can be described thus: qHTS Assay for Lipid Storage Modulators (AID 1519; calls by dose curve). To be noted: Drosophila S3 cells, BODIPY lipid droplet/cell ratio, laser cytometry, cells loaded with oleic acid. In outline:
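Cells seeded at 5,000 per well were treated with compounds over a concentration series and loaded with oleic acid (400 uM, as added). Lipid droplet fluorescence (488 nm excitation, 500-530 nm channel) was read by laser-scanning cytometry and normalized to 20 uM Triacsin C.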
In general terms: qHTS replaces the single test concentration by a dilution series.

The nature of assay [2]: qHTS for differential inhibitors of proliferation of Plasmodium falciparum line 7G8 (AID 1815). To be noted: Plasmodium falciparum 7G8 proliferation inhibition; series mostly up to 28.7 µM.
The nature of assay [3]: qHTS for differential inhibitors of proliferation of Plasmodium falciparum line GB4 (AID 1816). To be noted: Potency: Plasmodium falciparum GB4 proliferation inhibition; series mostly up to 28.7 µM.
The nature of assay [4]: qHTS for differential inhibitors of proliferation of Plasmodium falciparum line 3D7 (AID 1876). To be noted: P. falciparum 3D7 proliferation inhibition; series mostly up to 28.7 µM.
Assay [5] is described as follows: qHTS for differential inhibitors of proliferation of Plasmodium falciparum line D10 (AID 1877). To be noted: series mostly up to 28.7 µM.
The nature of assay [6]: qHTS for differential inhibitors of proliferation of Plasmodium falciparum line Dd2 (AID 1882). To be noted: Potency: Plasmodium falciparum Dd2 proliferation inhibition; series mostly up to 28.7 µM. In outline:
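Dd2-infected erythrocytes (0.3% parasitemia, 2.5% hematocrit final) incubated with compound 72 h at 37 C, 5% CO2; lysed with saponin/Triton buffer containing SYBR Green I, incubated overnight in the dark, then read by fluorescence (485/535 nm). Normalized to 0.29 uM artemisinin and DMSO.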

Assay [7] can be described thus: qHTS for differential inhibitors of proliferation of Plasmodium falciparum line HB3 (AID 1886). Conditions: Potency: Plasmodium falciparum HB3 proliferation inhibition; series mostly up to 28.7 µM.
The target of assay [8] is Ferritin light chain (Equus caballus) (UniProt P02791). The assay is described as follows: qHTS Validation Assay for Identification of Novel General Anesthetics (AID 2323). To be noted: horse apoferritin, anesthetic-site fluorescent probe displacement; series mostly up to 76.9 µM. The method, boiled down: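 Competitive displacement of the profluorescent anesthetic 1-AMA (50% saturated, PBS) from 10 uM apoferritin, 10 min, room temperature. Activity is normalized 380/535 nm fluorescence; concentration-response fitted with a four-parameter Hill equation.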

Assay [9] deals with ATP-dependent DNA helicase Q1 (Homo sapiens) (UniProt P46063). The assay is described as follows: qHTS Validation Assay for Inhibitors of RecQ-Like Dna Helicase 1 (RECQ1) (AID 2353). To be noted: recombinant RECQ1 helicase DNA unwinding assay; series mostly up to 25.6 µM. In outline:
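50 nM RECQ1T1 preincubated 15 min with compound in Tris pH 8.0 buffer with MgCl2, DTT, Tween-20 and 2.5 ug/ml poly(dI-dC); started with 200 nM TAMRA/BHQ-2 forked duplex and 2 mM ATP. Unwinding read as fluorescence (525/598 nm), two reads 2 h apart.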

For assay [10], the target named is RecQ-like DNA helicase BLM (Homo sapiens) (UniProt P54132). The assay is described as follows: qHTS Validation Assay for Inhibitors of Bloom's syndrome helicase (BLM) (AID 2364). Conditions: BLM helicase DNA unwinding, fluorescence, in vitro; series mostly up to 57.1 µM. The method, boiled down: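 50 nM BLM preincubated 15 min at room temperature with compound in pH 8.0 Tris buffer containing 2.5 ug/ml poly(dI-dC); started with 200 nM TAMRA/BHQ-2 forked duplex and 2 mM ATP (final). Unwinding read as TAMRA fluorescence increase, two reads 2 h apart.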

Assay [11] in a line: High Content Imaging Cell-Based qHTS for Inhibitors of the mTORC1 Signaling Pathway in MEF (Tsc2-/-, p53-/-) Cells (AID 2666). To be noted: at 38.3 µM (top of the series). The method, boiled down: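 Phospho-rpS6 (Ser235/236) immunofluorescence, normalized and scored as % positive cells using rapamycin and DMSO controls, was read in empty-vector Tsc2-/-, p53-/- MEFs after 24 h compound exposure at 37 C; propidium iodide counted cells.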

Assay [12] is described as follows: Validation screen for inhibitors of Lassa infection (AID 463096; calls by dose curve). Conditions: Lassa virus infection, cell-based; series mostly up to 46.1 µM.
A short description of assay [13]: Validation screen for small molecules that induce DNA re-replication in MCF 10A normal breast cells (AID 463097). Conditions: MCF 10A cells, DNA re-replication phenotype imaging; series mostly up to 46.1 µM. In outline: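 Read-out is Hoechst total nuclear intensity by fluorescence scanning imager, flagging increased high-DNA-content nuclei. Compounds were incubated with MCF 10A cells for 48 hr (37 C, 5% CO2) before 40 min staining.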

Assay [14] addresses Ubiquitin carboxyl-terminal hydrolase 2 (Homo sapiens) (UniProt O75604). The assay is described as follows: qHTS Validation Assay for Inhibitors of Ubiquitin-specific Protease USP2a Using CHOP2 as the Reporter (AID 463106). To be noted: USP2a cleavage of CHOP2 reporter, enzymatic; series mostly up to 38.3 µM. In outline: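 USP2 core (10 nM final) was preincubated with compound 30 min at RT in pH 8.0 Tris/CaCl2/beta-ME/CHAPS buffer. Ub-CHOP2 and reporter substrate (25 nM final each) were then added, with fluorescence (Ex 485/Em 531) read after 60 min. Data were normalized to NEM full inhibition and fitted to concentration-response curves.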

In assay [15] the target is Alpha-galactosidase (Coffea arabica) (UniProt Q42656). The assay can be described thus: Counterscreen for Glucocerebrosidase Inhibitors: qHTS Assay for Coffee Bean alpha-Galactosidase at pH 5.9 (AID 998). To be noted: coffee bean alpha-galactosidase enzyme assay; series mostly up to 76.9 µM. The method, boiled down: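 Green coffee bean enzyme (2 nM) with 4-methylumbelliferyl alpha-D-galactopyranoside (80 uM) in 50 mM citric acid, 0.005% Tween-20, pH 5.9, 20 min at room temperature; compounds 0.7 nM–77 uM. Stopped at pH 10, fluorescence Ex365/Em440; Hill-fit AC50.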
For orientation: Counterscreens check selectivity or assay interference.

Assay [16] has as its target alpha-glucosidase (Oryza sativa, rice) (UniProt Q653V4). The assay can be described thus: Counterscreen for Glucocerebrosidase Inhibitors: qHTS Assay for Rice alpha-Glucosidase at pH 5.0 (AID 997). To be noted: rice alpha-glucosidase enzyme activity; series mostly up to 76.9 µM. In outline: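 Rice alpha-glucosidase (4 nM final) with 400 uM 4-methylumbelliferyl-alpha-D-glucopyranoside in citrate buffer pH 5.0, 20 min at room temperature, stopped at pH 10; fluorescence 365/440 nm, compounds 0.7 nM–77 uM, AC50 from Hill fits.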

Assay [17] in a line: Validation of Assay for Modulators of Lamin A Splicing (AID 1459; active means well fitted curve in the direction sought with a large enough effect in the signal ratio; the % refers to the signal ratio). To be noted: Lamin A splicing dual RFP/GFP fluorescence reporter; series mostly up to 9.22 µM. In outline:
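Splicing correction read as GFP (500-530 nm) over DsRed2 (575-640 nm) object intensity after 48 h compound exposure of reporter HeLa S3 clones (600 cells/well, 2% FBS medium); ancitabine and cycloheximide titrations, 0.5% DMSO as vehicle.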

A short description of assay [18]: qHTS for differential inhibitors of proliferation of Plasmodium falciparum line W2 (AID 1883). To be noted: Potency: Plasmodium falciparum W2 proliferation inhibition; series mostly up to 28.7 µM.
Assay [19] can be described thus: qHTS Assay for Modulators of Human Peripheral Myelin Protein 22 (PMP22) Expression/Activity (AID 1967; active means well fitted curve in the direction sought with a large enough effect in the signal ratio; the % refers to the signal ratio). Conditions: Cell-based PMP22 reporter, dual-color luciferase ratio, mouse Pmp22 promoter in mouse Schwann cells; series mostly up to 115 µM. In outline: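 Readout is the corrected green/red luminescence ratio after 24 h compound exposure, normalised to untreated cells (0%). Engineered MSC80 mouse Schwann cells express green luciferase from the mouse Pmp22 promoter and red luciferase from EF-alpha as internal control.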

Assay [20] is described as follows: qHTS Assay for Identification of Small Molecule Inducers of Hypoxia Response (AID 2120; active means well fitted curve in the direction sought with a large enough effect in the signal ratio, with a control signal flat, not every such curve was filed as active; the % refers to the signal ratio). Conditions: hypoxia response reporter cells, beta-lactamase ratio readout; series mostly up to 104 µM. In outline:
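HRE-bla ME-180 cells in Opti-MEM with 0.5% dialyzed FBS, pre-plated 4-5 h, then compound titration for 17 h at 37 degrees Celsius. CCF4 loaded 2.5 h at room temperature; 460/530 nm ratio gave %Activity and AC50 for induction.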

Setting [21] is: measured here: cell count channel max response.
Setting [22] is: measured here: lipid channel max response.

Sequence of ATP-dependent DNA helicase Q1 (Homo sapiens) (P46063 whole entry, looked up): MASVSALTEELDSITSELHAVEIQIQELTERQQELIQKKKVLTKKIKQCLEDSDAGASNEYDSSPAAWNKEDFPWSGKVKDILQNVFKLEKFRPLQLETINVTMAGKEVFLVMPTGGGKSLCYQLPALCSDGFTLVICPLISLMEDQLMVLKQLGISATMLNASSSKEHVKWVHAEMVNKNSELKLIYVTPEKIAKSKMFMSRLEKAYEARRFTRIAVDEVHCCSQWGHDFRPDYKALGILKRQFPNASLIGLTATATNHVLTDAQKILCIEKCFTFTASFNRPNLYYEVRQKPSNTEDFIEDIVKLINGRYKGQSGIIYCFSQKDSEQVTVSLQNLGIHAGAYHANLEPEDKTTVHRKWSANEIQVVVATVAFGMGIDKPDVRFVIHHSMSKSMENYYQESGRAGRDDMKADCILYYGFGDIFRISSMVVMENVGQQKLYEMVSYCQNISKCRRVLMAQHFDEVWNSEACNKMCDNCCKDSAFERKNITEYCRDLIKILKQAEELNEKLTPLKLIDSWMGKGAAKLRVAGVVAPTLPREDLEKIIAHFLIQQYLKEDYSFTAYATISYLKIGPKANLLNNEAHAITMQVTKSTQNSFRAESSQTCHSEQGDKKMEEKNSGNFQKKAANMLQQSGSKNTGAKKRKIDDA
Sequence of Ubiquitin carboxyl-terminal hydrolase 2 (Homo sapiens) (O75604 whole entry, looked up): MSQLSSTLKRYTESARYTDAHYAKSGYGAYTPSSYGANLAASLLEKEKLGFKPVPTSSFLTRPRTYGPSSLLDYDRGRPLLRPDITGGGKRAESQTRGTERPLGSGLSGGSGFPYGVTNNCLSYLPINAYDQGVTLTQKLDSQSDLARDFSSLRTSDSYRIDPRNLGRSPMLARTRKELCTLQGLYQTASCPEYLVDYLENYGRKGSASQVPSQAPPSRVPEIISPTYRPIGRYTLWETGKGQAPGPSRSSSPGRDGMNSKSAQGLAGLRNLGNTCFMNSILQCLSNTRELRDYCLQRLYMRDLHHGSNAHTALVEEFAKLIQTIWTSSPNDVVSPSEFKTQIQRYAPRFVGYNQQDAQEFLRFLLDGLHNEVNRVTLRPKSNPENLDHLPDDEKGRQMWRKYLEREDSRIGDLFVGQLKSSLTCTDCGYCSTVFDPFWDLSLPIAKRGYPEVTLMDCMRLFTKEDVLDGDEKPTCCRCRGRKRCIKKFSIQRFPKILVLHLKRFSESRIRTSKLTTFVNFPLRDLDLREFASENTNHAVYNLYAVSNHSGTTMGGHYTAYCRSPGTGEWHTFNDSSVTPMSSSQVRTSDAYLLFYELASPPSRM
Sequence of Alpha-galactosidase (Coffea arabica) (Q42656 whole entry, looked up): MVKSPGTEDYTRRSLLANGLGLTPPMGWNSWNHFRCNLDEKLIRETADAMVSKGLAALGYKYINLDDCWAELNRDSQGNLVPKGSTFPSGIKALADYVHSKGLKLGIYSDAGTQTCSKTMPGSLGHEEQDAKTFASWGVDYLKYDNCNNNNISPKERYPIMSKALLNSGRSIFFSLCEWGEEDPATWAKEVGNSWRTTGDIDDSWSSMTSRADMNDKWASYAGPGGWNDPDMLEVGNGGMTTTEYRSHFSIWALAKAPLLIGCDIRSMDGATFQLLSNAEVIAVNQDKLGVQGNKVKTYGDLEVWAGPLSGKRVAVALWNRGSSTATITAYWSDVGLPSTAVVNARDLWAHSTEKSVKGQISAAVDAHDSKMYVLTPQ
Sequence of Ferritin light chain (Equus caballus) (P02791 2-175 limits assumed): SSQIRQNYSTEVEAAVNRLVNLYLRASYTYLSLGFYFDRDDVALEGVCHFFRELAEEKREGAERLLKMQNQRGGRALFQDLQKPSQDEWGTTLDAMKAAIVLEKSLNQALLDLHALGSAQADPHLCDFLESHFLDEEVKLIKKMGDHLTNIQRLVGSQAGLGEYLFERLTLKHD
Sequence of RecQ-like DNA helicase BLM (Homo sapiens) (P54132 whole entry, looked up): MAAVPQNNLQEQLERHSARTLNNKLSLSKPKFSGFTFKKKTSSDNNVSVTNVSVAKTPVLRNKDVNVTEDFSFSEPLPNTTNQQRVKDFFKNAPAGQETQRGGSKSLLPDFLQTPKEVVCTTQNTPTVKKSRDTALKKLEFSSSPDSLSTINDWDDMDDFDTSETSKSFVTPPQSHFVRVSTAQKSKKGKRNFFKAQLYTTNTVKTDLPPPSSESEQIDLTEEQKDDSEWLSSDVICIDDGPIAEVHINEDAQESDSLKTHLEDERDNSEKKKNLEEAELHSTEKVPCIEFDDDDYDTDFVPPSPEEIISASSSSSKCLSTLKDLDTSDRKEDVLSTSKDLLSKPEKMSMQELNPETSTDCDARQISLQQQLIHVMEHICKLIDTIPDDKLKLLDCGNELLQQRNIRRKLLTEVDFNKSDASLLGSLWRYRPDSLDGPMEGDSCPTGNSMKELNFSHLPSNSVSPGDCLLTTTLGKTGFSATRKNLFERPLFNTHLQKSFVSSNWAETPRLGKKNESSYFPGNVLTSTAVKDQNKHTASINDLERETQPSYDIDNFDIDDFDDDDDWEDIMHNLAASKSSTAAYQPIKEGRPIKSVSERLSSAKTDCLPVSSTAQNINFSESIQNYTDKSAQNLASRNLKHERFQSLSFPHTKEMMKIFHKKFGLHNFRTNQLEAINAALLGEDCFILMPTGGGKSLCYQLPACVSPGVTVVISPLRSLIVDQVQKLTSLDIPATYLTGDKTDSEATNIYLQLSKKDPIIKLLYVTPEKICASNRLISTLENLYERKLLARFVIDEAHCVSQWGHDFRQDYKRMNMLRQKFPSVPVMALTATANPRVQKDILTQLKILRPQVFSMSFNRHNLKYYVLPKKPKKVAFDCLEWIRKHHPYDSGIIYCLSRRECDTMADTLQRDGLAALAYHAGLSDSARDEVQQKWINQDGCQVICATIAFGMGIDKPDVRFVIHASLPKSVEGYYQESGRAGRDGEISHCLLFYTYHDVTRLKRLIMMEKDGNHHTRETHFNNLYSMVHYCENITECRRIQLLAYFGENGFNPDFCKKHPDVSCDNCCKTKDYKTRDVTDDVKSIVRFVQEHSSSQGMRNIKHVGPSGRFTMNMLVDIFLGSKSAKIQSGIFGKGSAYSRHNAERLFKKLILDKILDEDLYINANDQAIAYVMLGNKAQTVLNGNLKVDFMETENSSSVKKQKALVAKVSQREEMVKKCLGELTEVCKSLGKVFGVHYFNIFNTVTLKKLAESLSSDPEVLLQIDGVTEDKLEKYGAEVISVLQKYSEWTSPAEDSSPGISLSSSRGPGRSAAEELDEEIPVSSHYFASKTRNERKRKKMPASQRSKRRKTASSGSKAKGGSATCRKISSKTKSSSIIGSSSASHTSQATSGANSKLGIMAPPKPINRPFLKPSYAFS

With `CN1C(=O)CCS(=O)(=O)C1c1ccc(Cl)cc1` (stereo not drawn), the activity change, negative = inhibition in assay [1] (at 57.5 µM (top of the series)) is 6.74% (inactive) and -0.559% (inactive). The max response in [1] (setting [21]) is 18.4% and 40.6%; in assay [1] (setting [22]), 26.5% and 41.1%. Further, the Potency entry in assay [2], in [3], in assay [4], in assay [5], in [6] and in assay [7] was “inactive” in each case. Moreover, the Potency result in assay [9] is “inactive”. The compound was classed as inactive in assay [8], in assay [10], in [11], in assay [12], in [13] and in assay [14].

For `Cn1c(=O)c2[nH]cnc2n(C)c1=O`, the call in [15] and in assay [12] was inactive. Moreover, the activity change, negative = inhibition in assay [1] (at 25.7 µM (top of the series)) is -0.949% (inactive) and -1.67% (inactive); in assay [1] (at 57.5 µM (top of the series)), 8.67% (inactive). The max response in [1] (setting [21]) was -7.33% and -5.65% and 13.2%; in assay [1] (setting [22]), -6.71% and -6.91% and 31.3%.

As for `O=C1c2ccccc2C(=O)c2ccccc21`, the activity change, negative = inhibition in assay [1] (at 57.5 µM (top of the series)) is 11.7% (inactive). Also, the max response in [1] (setting [21]) came to 14.4%; in assay [1] (setting [22]), 29.4%.

For `CC(C)c1cccc(C(C)C)c1O`, the compound was classed as inactive in [16], in assay [15], in assay [17], in assay [19], in assay [11] and in assay [12]. Moreover, the result in [13] and in assay [14] was inactive. Moreover, the activity change, negative = inhibition in [1] (at 25.7 µM (top of the series)) is -0.519% (inactive). The max response in assay [1] (setting [21]) is -4.81%; in assay [1] (setting [22]), -3.68%. Also, the Potency entry in assay [2], in assay [3], in assay [4], in assay [5], in assay [6] and in assay [18] was “inactive” each time. In addition, the Potency entry in assay [7] and in assay [9] was “inactive” throughout.

Consider `COP(=S)(OC)Oc1ccc(SC)c(C)c1`, for which, in assay [1] (at 57.5 µM (top of the series)), the activity change, negative = inhibition was 5.63% (inactive). Moreover, the max response worked out at 23% in [1] (setting [21]) and 29.4% in [1] (setting [22]). Besides, the result in assay [20] was inactive.

Take `CC[N+](CC)(CC)CCOc1cccc(OCC[N+](CC)(CC)CC)c1OCC[N+](CC)(CC)CC`: the call in assay [15] and in assay [12] was inactive. In addition, in assay [1] (at 25.7 µM (top of the series)), the activity change, negative = inhibition was 0.548% (inactive). For the same compound, the max response in assay [1] (setting [21]) is -4.51%; in assay [1] (setting [22]) it was -4.34%.

As to `COc1cc(OC)c(OC)cc1C=O`, the activity change, negative = inhibition in [1] (at 57.5 µM (top of the series)) is 10.2% (inactive). For the same compound, the results for the max response in assay [1] (setting [21]) and in assay [1] (setting [22]) were 14.2% and 28.2%, respectively. The result in [20] was inactive.

For `C=C(C)[C@H]1CN[C@H](C(=O)O)[C@H]1CC(=O)O`, the activity change, negative = inhibition in [1] (at 57.5 µM (top of the series)) is 0.0201% (inactive). The values for the max response in [1] (setting [21]) and in assay [1] (setting [22]) were -9.16% and -9.1%, respectively. Besides, the Potency entry in [2], in assay [3], in assay [4], in [5], in assay [6] and in assay [18] was “inactive” in each case. The Potency result in assay [7] and in assay [9] was “inactive” each time. For the same compound, the outcome in assay [8], in [11], in [12], in [13] and in assay [14] was inactive.
